Test results: PubChem BioAssay (NCI)
The panel holds about 79,000 compounds, 15% with a hit somewhere; the sample as a whole holds those more often. Calls of active or inactive are those of the source. Cut-off read from the data, not from the text of the source: active = growth inhibition above about 70%; inactive = the rest. Where a SMILES comes first, the peptide text is derived from it.

Assays:
[1] = NCI Yeast Anticancer Drug Screen. Data for the rad50 strain (AID 155);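 note: 0% = growth of vehicle-only cultures of the same strain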; details: S. cerevisiae rad50 strain growth inhibition; at 50.0 µM; stronger effect = higher value
Summary of the method: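 Compounds were tested on a yeast strain with an engineered DNA damage repair alteration; the reported value is growth inhibition normalised to vehicle treatment.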

[2] = NCI Yeast Anticancer Drug Screen. Data for the mec2-1 strain (AID 157); details: S. cerevisiae mec2-1 strain, at 50.0 µM, stronger effect = higher value
Summary of the method: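 Strain: mec2-1 (DNA repair/cell cycle alteration). Compound exposure, then growth measured; inhibition expressed relative to vehicle.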

[3] = NCI Yeast Anticancer Drug Screen. Data for the sgs1 mgt1 strain (AID 161);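 note: 0% = growth of cultures given vehicle only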; details: S. cerevisiae sgs1 mgt1 strain, at 50.0 µM, stronger effect = higher value
Summary of the method: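 Mutant yeast exposed to compound; growth scored against vehicle-only wells.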

[4] = NCI Yeast Anticancer Drug Screen. Data for the cln2 rad14 strain (AID 165);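 note: 0% = growth equal to vehicle treated cultures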; details: S. cerevisiae cln2 rad14 strain, at 50.0 µM, stronger effect = higher value
Summary of the method: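 Compounds are applied to the cln2 rad14 yeast strain, and growth is then compared with that of vehicle-treated cultures to give inhibition.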

[5] = NCI Yeast Anticancer Drug Screen. Data for the bub3 strain (AID 167); details: S. cerevisiae bub3 mutant strain, at 50.0 µM, stronger effect = higher value
Summary of the method: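 Growth of a checkpoint-deficient yeast mutant is measured after compound exposure. Values represent inhibition relative to vehicle.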

[6] = NCI Yeast Anticancer Drug Screen. Data for the mlh1 rad18 strain (AID 175); details: S. cerevisiae mlh1 rad18 strain growth inhibition; at 50.0 µM; stronger effect = higher value
Summary of the method: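 Read-out is yeast growth inhibition, calculated against vehicle-only controls. The compound was applied to a strain engineered with DNA damage repair alterations.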

SMILES | growth inhibition [1] | growth inhibition [2] | growth inhibition [3] | growth inhibition [4] | growth inhibition [5] | growth inhibition [6]
C=[N+](CNC(=O)CNC(=O)C(Cc1ccc([N+](=O)[O-])cc1)NC(=O)OC(C)(C)C)C(=O)CNC(=O)C(Cc1ccc([N+](=O)[O-])cc1)NC(=O)OC(C)(C)C (stereo not given) | -23.1% (inactive) | -28% (inactive) | -29.4% (inactive) | 3.3% (inactive) | -12.2% (inactive) | -18.8% (inactive)
COc1ccc(/C(C)=N/N=C(\C)c2ccc(OC)cc2)cc1 | 7.45% (inactive) | -28.1% (inactive) | 32.3% (inactive) | 12.3% (inactive) | 17.1% (inactive) | 13.6% (inactive)
Cc1cccc(OS(=O)(=O)c2ccccc2)c1 | 34.6% (inactive) | 16.2% (inactive) | 36% (inactive) | 8.1% (inactive) | -6.65% (inactive) | 24.8% (inactive)
CC(C)(O)c1cc(=O)n(-c2ccccc2)[nH]1 | -6% (inactive) | -6.3% (inactive) | 6.55% (inactive) | -64.8% (inactive) | -18% (inactive) | -5.1% (inactive)
C=C(C)CNCCN | 36.1% (inactive) | 22.1% (inactive) | 6.2% (inactive) | -0.6% (inactive) | 26.6% (inactive) | 16.3% (inactive)
CC(C(=O)n1c2ccccc2c2ccccc21)N(c1ccccc1)c1ccccc1 (stereo not given) | -16.8% (inactive) | -15.1% (inactive) | -30.2% (inactive) | 9.15% (inactive) | -29.4% (inactive) | -19.6% (inactive)
Nc1nc(N)c(CCCCc2ccc([N+](=O)[O-])cc2)c(N)n1 | -1.05% (inactive) | 21.1% (inactive) | 24.1% (inactive) | -9.95% (inactive) | -1.4% (inactive) | -21.3% (inactive)
CN(C)CCCC[N+](C)(C)Cc1ccc(C[N+](C)(C)CCCC[N+](C)(C)Cc2ccc(CCl)cc2)cc1 | -9.7% (inactive) | -15% (inactive) | -7.2% (inactive) | -0.95% (inactive) | -1.9% (inactive) | -3.55% (inactive)
CCCC1CC(=O)NC(=O)C1C(=O)OC(C)(C)C (stereo not given) | -13.1% (inactive) | -0.2% (inactive) | -8.65% (inactive) | 11% (inactive) | 9.85% (inactive) | -47.4% (inactive)
COc1ccc(C2OC3=C(Nc4ccc(Cl)cc4N3)C2=O)cc1 (stereo not given) | -1.9% (inactive) | 0.3% (inactive) | 6.65% (inactive) | 9.4% (inactive) | -9.3% (inactive) | 14.9% (inactive)
O=C1OC(c2ccccc2)(c2ccccc2)CC1c1ccccc1 (stereo not given) | 9.05% (inactive) | 7.5% (inactive) | 12.8% (inactive) | -44% (inactive) | -4.25% (inactive) | 20.7% (inactive)
O=C1C2=Nc3ccccc3C(O)N2c2ccccc21 (stereo not given) | 12.8% (inactive) | 22.4% (inactive) | 12% (inactive) | 47.4% (inactive) | 17.3% (inactive) | 8.75% (inactive)
O=S(=O)(Cc1ccccc1)c1ncc(Cl)cn1 | 8.9% (inactive) | 6.65% (inactive) | 13.2% (inactive) | -5.55% (inactive) | 16.9% (inactive) | 16.4% (inactive)
CC1(O)C(=O)N(Cc2ccccc2)c2ccccc21 (stereo not given) | 25.6% (inactive) | -5% (inactive) | -5.2% (inactive) | -8.5% (inactive) | -10.4% (inactive) | 4.05% (inactive)
CC(=O)/C(=C/n1c(=S)sc2ccccc21)C(=O)Nc1ccc([N+](=O)[O-])cc1 | 6.4% (inactive) | 4.55% (inactive) | -2.45% (inactive) | -15.8% (inactive) | -19.8% (inactive) | -8.7% (inactive)
CC(C)CC(NC(=O)C(CCC(=O)O)NC(=O)CNC(=O)CNC(=O)C(CO)NC(=O)C(CC(C)C)NC(=O)C(NC(=O)C(CO)NC(=O)C(C)NC(=O)C(CCCNC(=N)N)NC(=O)C(C)NC(=O)CN)C(C)C)C(=O)NC(CC(=O)O)C(=O)NC(CCCNC(=N)N)C(=O)NC(Cc1c[nH]c2ccccc12)C(=O)NC(Cc1ccc(O)cc1)C(N)=O (stereo not given) (H-GARASVLSGGELDRWY-NH2; configuration not given here) | 21.4% (inactive) | -7.15% (inactive) | 3.25% (inactive) | 8.4% (inactive) | -5.85% (inactive) | 11.7% (inactive)
Nc1nc(N)c2nc(/C=C/c3ccc4c(c3)OCO4)cnc2n1 | -2.25% (inactive) | -25.4% (inactive) | -4.5% (inactive) | 2.15% (inactive) | -9.1% (inactive) | -13.8% (inactive)
Cc1cc2c(C(C)C)c(O)c(O)c(C=Nc3ccc4ccccc4c3)c2c(O)c1-c1c(C)cc2c(C(C)C)c(O)c(O)c(C=Nc3ccc4ccccc4c3)c2c1O | 7.3% (inactive) | -5.2% (inactive) | -6.15% (inactive) | -42.1% (inactive) | -4.6% (inactive) | 1.2% (inactive)

SMILES | growth inhibition [1] | growth inhibition [2] | growth inhibition [3] | growth inhibition [4] | growth inhibition [5] | growth inhibition [6]
Cc1ccc(-c2n[nH]c(CC#N)n2)cc1 | 5.55% (inactive) | 1.6% (inactive) | -4.6% (inactive) | -12.7% (inactive) | -1.55% (inactive) | 18.7% (inactive)
COc1cc2ccc3c[n+]4ccccc4cc3c2cc1OC | 9.25% (inactive) | 14.2% (inactive) | 19.9% (inactive) | 19.4% (inactive) | 20.2% (inactive) | 14% (inactive)
Cc1nc2c(=O)[nH]c3ccccc3c2o1 | -3.25% (inactive) | 7% (inactive) | 3.1% (inactive) | -7% (inactive) | -10.3% (inactive) | -32.4% (inactive)
CCc1nnc(N)o1 | -14.8% (inactive) | 1.9% (inactive) | 0.95% (inactive) | -2.5% (inactive) | -13.7% (inactive) | -14.2% (inactive)
CCN1C(=O)/C(=C\c2coc3ccccc3c2=O)SC1=S | -2.6% (inactive) | -34.7% (inactive) | 0.2% (inactive) | 0.5% (inactive) | -23.7% (inactive) | -0.2% (inactive)
COc1cc(NC(N)=O)ccc1Nc1c2ccc(N)cc2nc2cc(N)ccc12 | 69.8% (inactive) | 22.6% (inactive) | 9.05% (inactive) | 43% (inactive) | -14.9% (inactive) | 27.6% (inactive)
O=CCC1CCCCC1 | -4.8% (inactive) | -2.2% (inactive) | -13.1% (inactive) | 16.9% (inactive) | 22.1% (inactive) | 6.25% (inactive)
C/C(=N/Nc1ccc([N+](=O)[O-])cc1[N+](=O)[O-])c1ccccc1 | -4.25% (inactive) | -13.2% (inactive) | -12.7% (inactive) | -13.8% (inactive) | 1% (inactive) | -11% (inactive)
CCOC(=O)/C=C(\C)NC | -27.5% (inactive) | -46.9% (inactive) | -30.9% (inactive) | -2.75% (inactive) | -47% (inactive) | 5.95% (inactive)
O=C(CN1CCC(O)(c2ccccc2)CC1)N1CCN(/C=C/c2ccccc2)CC1 | -4% (inactive) | -0.45% (inactive) | -3.75% (inactive) | -10.6% (inactive) | -0.1% (inactive) | 10.8% (inactive)
COc1ccc(C2SCC(=O)N2NC(=O)c2ccc(NC(C)=O)cc2)c(OC)c1 (stereo not given) | -27.7% (inactive) | -7.5% (inactive) | -23.2% (inactive) | 12.1% (inactive) | -22% (inactive) | -11.7% (inactive)
O=C(Nc1ccccc1)OC1C(OC(=O)c2ccccc2)OC(COC(=O)c2ccccc2)C1OC(=O)c1ccccc1 (stereo not given) | -0.5% (inactive) | 0.75% (inactive) | 0.25% (inactive) | -0.85% (inactive) | -9.1% (inactive) | -10.5% (inactive)
CN(C)c1ccc2c(c1)Cc1cc(NC(=O)CCC(=O)O)ccc1-2 | 8.7% (inactive) | 6.4% (inactive) | 19.4% (inactive) | -1.6% (inactive) | 8.85% (inactive) | 14.3% (inactive)
Nc1cc(Cl)c([N+](=O)[O-])cc1O | 6.2% (inactive) | 18.4% (inactive) | 5.55% (inactive) | -66.2% (inactive) | 5.05% (inactive) | -12% (inactive)
CCOC(=O)C(CNCc1ccccc1)C1CCCCC1 (stereo not given) | 8.65% (inactive) | 1.65% (inactive) | 18.2% (inactive) | -0.7% (inactive) | 5.85% (inactive) | 16.1% (inactive)
CC(=O)Nc1ccc(C(=O)NN2C(=O)CSC2c2ccc(O)cc2)cc1 (stereo not given) | -36% (inactive) | -36.1% (inactive) | -44.5% (inactive) | -15.7% (inactive) | -30.2% (inactive) | -49.7% (inactive)
O=C(/C=C/c1ccccc1Cl)c1ccccc1[N+](=O)[O-] | 96% (active) | 97.5% (active) | 97.7% (active) | 94.7% (active) | 96.5% (active) | 95.7% (active)
